# Source: the supplement of paper PMC8728848
# The full list was thinned out, with the strongest signals kept by preference.
# Key:
# Experiment in all cases: glycan array binding signal (z-score within array); higher = stronger binding
# Conditions in all cases: glycan notation: IUPAC condensed, linker removed
# Fuc(a1-2)Gal(b1-4)Glc = target: Fuc(a1-2)Gal(b1-4)Glc
# Summary of the method: (§1)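 The binding signal is a Z-score computed within each array. Data were drawn from 3228 arrays in the Consortium for Functional Glycomics database, restricted to those with a known protein sequence. Scores were averaged over arrays of the same protein sequence at different concentrations or buffers, and over linkers, and negative values can be taken as non-binding.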
# [1] = target: Fuc(a1-2)[GalNAc(a1-3)]Gal(b1-3)GalNAc(b1-3)Gal(a1-4)Gal(b1-4)Glc
# Summary of the method: as §1
# [2] = target: Fuc(a1-2)[GalNAc(a1-3)]Gal(b1-3)GlcNAc(b1-2)Man(a1-3)[Fuc(a1-2)[GalNAc(a1-3)]Gal(b1-3)GlcNAc(b1-2)Man(a1-6)]Man(b1-4)GlcNAc(b1-4)GlcNAc
# Summary of the method: as §1
# [3] = target: Fuc(a1-2)[GalNAc(a1-3)]Gal(b1-3)GlcNAc(b1-2)Man(a1-3)[Fuc(a1-2)[GalNAc(a1-3)]Gal(b1-3)GlcNAc(b1-2)Man(a1-6)]Man(b1-4)GlcNAc(b1-4)[Fuc(a1-6)]GlcNAc
# Summary of the method: as §1
# [4] = target: Fuc(a1-2)[GalNAc(a1-3)]Gal(b1-4)GlcNAc(b1-6)GalNAc
# Summary of the method: as §1
# Fuc(a1-3)GlcNAc = target: Fuc(a1-3)GlcNAc
# Summary of the method: as §1
# [5] = target: Fuc(a1-3)[Gal(b1-4)]GlcNAc(b1-3)Gal(b1-4)[Fuc(a1-3)]GlcNAc(b1-3)Gal(b1-4)[Fuc(a1-3)]GlcNAc
# Summary of the method: as §1
# [6] = target: Fuc(a1-3)[Gal(b1-4)]GlcNAc6S
# Summary of the method: as §1
# [7] = target: Fuc(a1-3)[GalNAc(b1-4)]GlcNAc6S
# Summary of the method: as §1
# Gal(a1-3)Gal = target: Gal(a1-3)Gal
# Summary of the method: as §1
# Gal(a1-3)Gal(b1-4)GlcNAc = target: Gal(a1-3)Gal(b1-4)GlcNAc
# Summary of the method: as §1
# [8] = target: Gal(a1-3)Gal(b1-4)[Fuc(a1-3)]GlcNAc(b1-2)Man(a1-3)[Gal(a1-3)Gal(b1-4)[Fuc(a1-3)]GlcNAc(b1-2)Man(a1-6)]Man(b1-4)GlcNAc(b1-4)GlcNAc
# Summary of the method: as §1
# [9] = target: Gal(b1-3)GalNAc(a1-3)[Fuc(a1-2)]Gal(b1-4)Glc
# Summary of the method: as §1
# [10] = target: Gal(b1-3)GlcNAc(b1-6)GalNAc
# Summary of the method: as §1
# [11] = target: Gal(b1-3)[GlcNAc(b1-6)]GalNAc
# Summary of the method: as §1
# [12] = target: Gal(b1-3)[Neu5Ac(a2-6)]GalNAc
# Summary of the method: as §1
# [13] = target: Gal(b1-4)GlcNAc(a1-6)Gal(b1-4)GlcNAc
# Summary of the method: as §1
# [14] = target: Gal(b1-4)GlcNAc(b1-2)[Gal(b1-4)GlcNAc(b1-4)]Man(a1-3)[Gal(b1-4)GlcNAc(b1-2)Man(a1-6)]Man(b1-4)GlcNAc(b1-4)GlcNAc
# Summary of the method: as §1
# [15] = target: Gal(b1-4)GlcNAc(b1-2)[Gal(b1-4)GlcNAc(b1-6)]Man(a1-6)[GlcNAc(b1-4)][Gal(b1-4)GlcNAc(b1-2)Man(a1-3)]Man(b1-4)GlcNAc(b1-4)GlcNAc
# Summary of the method: as §1
# [16] = target: Gal(b1-4)GlcNAc(b1-3)Gal(b1-3)GlcNAc
# Summary of the method: as §1
# [17] = target: Gal(b1-4)GlcNAc(b1-3)Gal(b1-4)GlcNAc(b1-2)Man(a1-3)[Gal(b1-4)GlcNAc(b1-3)Gal(b1-4)GlcNAc(b1-2)Man(a1-6)]Man(b1-4)GlcNAc(b1-4)GlcNAc
# Summary of the method: as §1
# [18] = target: Gal(b1-4)GlcNAc(b1-3)Gal(b1-4)GlcNAc(b1-3)Gal(b1-4)GlcNAc(b1-3)Gal(b1-4)GlcNAc(b1-3)Gal(b1-4)GlcNAc(b1-2)[Gal(b1-4)GlcNAc(b1-3)Gal(b1-4)GlcNAc(b1-3)Gal(b1-4)GlcNAc(b1-3)Gal(b1-4)GlcNAc(b1-3)Gal(b1-4)GlcNAc(b1-6)]Man(a1-6)[Gal(b1-4)GlcNAc(b1-3)Gal(b1-4)GlcNAc(b1-3)Gal(b1-4)GlcNAc(b1-3)Gal(b1-4)GlcNAc(b1-3)Gal(b1-4)GlcNAc(b1-2)Man(a1-3)]Man(b1-4)GlcNAc(b1-4)[Fuc(a1-6)]GlcNAc
# Summary of the method: as §1
# [19] = target: Gal(b1-4)GlcNAc(b1-3)Gal(b1-4)GlcNAc(b1-3)GalNAc
# Summary of the method: as §1
# [20] = target: Gal(b1-4)GlcNAc(b1-3)Gal(b1-4)GlcNAc(b1-3)[Gal(b1-4)GlcNAc(b1-3)Gal(b1-4)GlcNAc(b1-6)]GalNAc
# Summary of the method: as §1
# [21] = target: Gal(b1-4)GlcNAc(b1-6)[Gal(b1-4)GlcNAc(b1-3)]GalNAc
# Summary of the method: as §1
# Gal(b1-4)GlcNAc6P = target: Gal(b1-4)GlcNAc6P
# Summary of the method: as §1
# [22] = target: Gal3S(b1-4)[Fuc(a1-3)]GlcNAc
# Summary of the method: as §1
# Gal3S6S(b1-4)GlcNAc = target: Gal3S6S(b1-4)GlcNAc
# Summary of the method: as §1
# GalNAc(b1-4)GlcNAc6S = target: GalNAc(b1-4)GlcNAc6S
# Summary of the method: as §1
# GalNAc4S6S(b1-4)GlcNAc = target: GalNAc4S6S(b1-4)GlcNAc
# Summary of the method: as §1
binder,measurement,setting,value
"Actd5 (Actinidia), P84527 (protein) ISSCNGPCRDLNDCDGQLICIKGKCNDDPQVGTHICRGTTHSHQPGGCKPSGTLTCRGKSYPTYDCSPPVTSSTPAKLTNNDFSEGGDDGGPSECDESYHNNNERIVALSTGWYNGGSRCGKMIRITASNGKSVSAKVVDECDSRHGCDKEHAGQPPCRNNIVDGSNAVWSALGLDKNVGVVDITWSMA",glycan array binding signal (z-score),Fuc(a1-2)Gal(b1-4)Glc,-1.21
same,glycan array binding signal (z-score),[1],-0.038
same,glycan array binding signal (z-score),[2],0.017
same,glycan array binding signal (z-score),[3],1.21
same,glycan array binding signal (z-score),[4],-0.865
same,glycan array binding signal (z-score),Fuc(a1-3)GlcNAc,-0.676
same,glycan array binding signal (z-score),[5],-0.828
same,glycan array binding signal (z-score),[6],0.273
same,glycan array binding signal (z-score),[7],-1.21
same,glycan array binding signal (z-score),Gal(a1-3)Gal,-0.145
same,glycan array binding signal (z-score),Gal(a1-3)Gal(b1-4)GlcNAc,0.17
same,glycan array binding signal (z-score),[8],2.94
same,glycan array binding signal (z-score),[9],-0.318
same,glycan array binding signal (z-score),[10],-0.821
same,glycan array binding signal (z-score),[11],-0.2
same,glycan array binding signal (z-score),[12],-1.12
same,glycan array binding signal (z-score),[13],-0.614
same,glycan array binding signal (z-score),[14],0.256
same,glycan array binding signal (z-score),[15],0
same,glycan array binding signal (z-score),[16],-0.59
same,glycan array binding signal (z-score),[17],3.9
same,glycan array binding signal (z-score),[18],0.644
same,glycan array binding signal (z-score),[19],2.99
same,glycan array binding signal (z-score),[20],2.99
same,glycan array binding signal (z-score),[21],-0.2
same,glycan array binding signal (z-score),Gal(b1-4)GlcNAc6P,-1.05
same,glycan array binding signal (z-score),[22],-0.319
same,glycan array binding signal (z-score),Gal3S6S(b1-4)GlcNAc,0.094
same,glycan array binding signal (z-score),GalNAc(b1-4)GlcNAc6S,-0.111
same,glycan array binding signal (z-score),GalNAc4S6S(b1-4)GlcNAc,-0.058
